Bioassay records deposited in PubChem by National Center for Advancing Translational Sciences (NCATS).
ATXN2 expr inh: ATXN2 expression inhibition | Potency, µM (top dose mostly 57 µM), most hits filed as inhibitors | HEK-293 ATXN2-luciferase reporter, luminescence, 24 h | hit rate 0.72% among 360,000 | AID 1745845; also: nearly all actives have a fitted effect of over 55% in size
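qHTS (up to 57 uM final) was run with 24 h compound exposure of reporter cells at 37 °C. Each well was multiplexed: SteadyGlo luminescence measured ATXN2-luciferase expression after a fluorogenic Gly-Phe-AFC viability readout (25 uM final).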
HepG2 viability: HepG2 cytotoxicity, counter-screen for TGF-b inhibitors | HepG2 CAGA-GFP viability, ATP luminescence, 18 h | Potency, µM (top dose mostly 46.1 µM), most hits filed as cytotoxic | hit rate 0.76% among 410,000 | AID 588856
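CellTiter-Glo luminescence gave cytotoxicity after 18 hours at 37 degrees C. The cells were HepG2 CAGA-GFP in 1% FBS DMEM, stimulated with 500 pg/mL TGF-beta after compound addition. %Activity was normalised to no-cell wells (complete cell-killing) and DMSO (no toxicity), and curves were fitted and classified.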
Nrf2 inh: Nrf2 pathway inhibition | A549 ARE-Fluc reporter, luciferase luminescence, 18-24 h | Potency, µM (top dose mostly 46 µM), usual class: inhibitors | hit rate 2.1% among 360,000 | AID 504444; also: nearly all actives have a fitted effect of over 60% in size
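Two sequential reads on A549 ARE_Fluc cells exposed to compound for 18-24 h: a CellTiter-Fluor fluorescence read for viability, then a luciferase luminescence read for Nrf2/ARE activity.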
S2 tox: reduces viability in counter-screen for ATXN expression inhibitors; S2 cells (HEK-293 line with an ATXN2-luciferase reporter) viability, CellTiter-Fluor protease fluorescence, 24 h; Potency, µM (highest dose often 56.7 µM), actives largely listed as cytotoxic; hit rate 0.49% among 400,000; AID 651635; also: nearly all actives have a fitted effect of over 40% in size
TGFb SMAD3 inh: inhibitors of TGF-b signaling. Potency, µM (doses to about 46.1 µM), hits mostly inhibitors. HepG2 CAGA-GFP TGF-b/SMAD3 reporter, GFP fluorescence, 18 h; TGF-beta stimulated, 500 pg/mL final. hit rate 1.2% among 410,000; also: nearly all actives have a fitted effect of over 65% in size
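HEPG2 CAGA-GFP, 1000 cells/well; 2 h settle, 37 C; cpd via pin tool; TGF-b 500 pg/mL final; 18 h, 37 C; GFP imaging ex488/em500-530; %Activity normalised to -TGF-b and +DMSO controls; CRC fit, curve class.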
A549 viability: A549 cytotoxicity, counter-screen for Nrf2 inhibitors. AID 504648. A549 ARE-Fluc cells, CellTiter-Fluor viability, 18-24 h. Potency, µM (doses to about 46 µM), usual class: inhibitors. hit rate 0.16% among 390,000
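A549 ARE-Fluc cells in 5% FBS OPTI-MEM, 5000 cells/well, rested 2 h then exposed to compounds in concentration-response for 18-24 h at 37 °C. Viability by CellTiter-Fluor fluorescence (Ex 405/Em 525) after 30 min; luciferase luminescence (BugLite, 15 min, RT) read afterwards.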
Hits are given with their value; . = inactive; ? = inconclusive; / = no result given; [ ] = remark or other dose. Compounds with a hit are over-represented: about 3.8% of the library has one in this group of screens. Calls follow the shape of the dose curve; as a rule, active = well fitted curve in the direction sought with a large enough effect; inconclusive = small, poorly fitted or top-dose-only effect, or another doubt; inactive = no such curve, though single readings can be large; an effect the other way counts as inactive or inconclusive.

SMILES	ATXN2 expr inh	HepG2 viability	Nrf2 inh	S2 tox	TGFb SMAD3 inh	A549 viability
CCCS(=O)(=O)c1ncc(Cl)c(C(=O)N2CCN(c3ccc(OC)cc3)CC2)n1	/	4.5µM	/	/	4µM	?
Cc1cccc(CN2C(=O)[C@@H]3Cc4c([nH]c5ccccc45)C(C)(C)N3C2=O)c1	?	.	?	?	?	.
O=C(NCCOc1ccccc1)C1Nc2ccc(C(F)(F)F)cc2C2c3ccccc3CC12 (centres undefined)	.	15.8µM	.	.	?	.
Cc1ccc(C2=NN(CC(=O)NCCc3ccc(Cl)cc3)C(=O)CC2)cc1	/	.	/	/	11.2µM	.
Cc1ccc2c(CC(=O)N(Cc3ccc(N(C)C)cc3)Cc3ccco3)coc2c1C	.	.	23µM	.	?	.
O=Cc1ccc(-c2cccs2)s1	?	.	?	.	5.6µM	.
COCCCNc1nc2ccccc2nc1NS(=O)(=O)c1ccc(Cl)cc1	/	.	.	.	.	.
Cc1ncc(CO)c2c1Oc1nc(-c3ccccc3)nc(SCC(=O)N3CCCCC3)c1C2	.	.	?	14.1µM	.	.
O=C(c1cc2nc(-c3ccccc3)cc(-c3ccccc3)n2n1)N1CCN(C(=O)c2ccco2)CC1	.	.	23.1µM	.	.	.
COc1ccc(CCNC(=O)Cn2c(=O)nc(-c3ccccc3F)c3cc(Cl)ccc32)cc1OC	/	.	/	/	.	?
COCc1cc(Sc2ccc(Cl)cc2)nc(C)n1	.[11.3 µM]	.	.	.	.	.
CC(C)n1c(NCc2ccccc2O)nc2ccccc21	.	.	.	.	.	.
COCC(C)NC(=O)c1cc2c(=O)n3cccc(C)c3nc2s1 (centres undefined)	.	.	.	.	.	.
CC1CCN(S(=O)(=O)c2cc(C(=O)Nc3ccc(Br)cc3F)n(C)c2)CC1	.	.	/	.	11.2µM	.
Cc1cccc(NC(=O)C2CCN(S(=O)(=O)c3cccs3)CC2)c1	.	.	.	.	.	.
CCOC(=O)N1CCN(C(=O)c2ccc(Cn3c(=S)[nH]c4cc(OCC)c(OCC)cc4c3=O)cc2)CC1	.	.	?	.	.	.
C=CCn1c(=O)/c(=C/c2ccc(Cl)cc2)s/c1=C(/C#N)c1nnc2n1CCCCC2	22µM	.	?	18µM	.	.
CN(C)c1cccc2c1C(=O)c1ccccc1C2=O	.	.	.	?	.	?
Cc1cc(C)c(NC(=S)NC(NC(=O)c2ccccc2)C(Cl)(Cl)Cl)c(C)c1 (centres undefined)	?	.	?	.	?	.
CCC(=O)N1CCc2cc(S(=O)(=O)CCC(=O)N3CCN(c4cccc(C)c4)C(C)C3)ccc21 (centres undefined)	?	.	20.6µM	.	.	.
c1ccc(CNc2nc(N3CCN(Cc4ccccc4)CC3)nc3ccccc23)cc1	?	28µM	.	.	?	?
CCOc1cccc(C2CC(=O)Nc3cc4c(cc32)OCCO4)c1 (centres undefined)	/	.	15µM	/	.	.
COc1cccc(Cn2c(=O)n(-c3ccc(C)c(F)c3)c(=O)c3sc4ccccc4c32)c1	.	.	.	?	.	.
O=C1[C@@H]2Cc3c([nH]c4ccccc34)C(c3cccc(Br)c3)N2C(=O)CN1C1CCN(Cc2ccccc2)CC1 (some centres undefined)	?	.	?	?	15.8µM	?
COc1ccc(OC)c(NC(=O)CC2Oc3ccccc3NC2=O)c1 (centres undefined)	/	.	.	?	.	.
SMILES	ATXN2 expr inh	HepG2 viability	Nrf2 inh	S2 tox	TGFb SMAD3 inh	A549 viability
CC(Oc1ccccc1)C(=O)N(CCC1=CCCCC1)c1c(N)n(Cc2ccccc2)c(=O)[nH]c1=O (centres undefined)	.	.	.	.	17.8µM	.
Cc1c(C(=O)N/N=C/c2c(O)ccc3ccccc23)nnn1-c1nonc1N	1.58µM	.	.	?	.	.
Clc1ccc(-c2nc3ccc(Cl)cn3c2Cc2cccc(Cl)c2)cc1	.	.	/	.	?	/
O=C(Nc1ccc(NC(=O)c2ccc(Cl)cc2Cl)cc1)c1cccs1	?	.	.	?	.	.
O=S(=O)(c1cccc(C(F)(F)F)c1)n1c(/C=C/c2ccccc2)nc2ccccc21	/	.	/	/	.	.
CCOc1cc(C2c3c(oc4ccccc4c3=O)C(=O)N2Cc2ccc3c(c2)OCO3)ccc1O (centres undefined)	.	.	.	.	.	.
O=C(Nc1ccc([N+](=O)[O-])cc1)Nc1ccc([N+](=O)[O-])cc1	.	/	/	.	/	/
CCCCN1C(=O)C(=O)NC[C@H]1Cc1cccc2ccccc12	.	/	/	.	/	/
O=C(/C=C/c1ccccc1)NC(=S)NNC(=O)c1cnccn1	14µM	.	7.3µM	?	.	.
COc1ccc(Cl)cc1NC(=O)c1sc2nc(C)nc(N3CCOCC3)c2c1C	.	.	21µM	.	.	.
Cc1ccc(C(C#N)c2ccc3c(C(F)(F)F)cc(C(F)(F)F)nc3n2)cc1 (centres undefined)	?	.	?	?	.	?
Nc1c(C(=O)Nc2nc3ccccc3s2)sc2nc(-c3cccs3)ccc12	?	6.3µM	21µM	.	.	?
Cc1ccc([N+](=O)[O-])c(C(=O)N/N=C/c2cccs2)c1	/	.	9.2µM	?	.	.
